# Laboratory results published in PubChem BioAssay.
# This is one part of the list. Results filed as inconclusive are left out. Activity calls are given as the source filed them.
# What was measured:
# [1] = inhibitors of TNFa-induced NFkB p65 translocation, primary screen, imaging, HUVEC, MLSMR starter and 10KST1 sets (AID 438;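 active = inhibition above 20% together with a positive visual image hit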;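 also: compound added about 3h40 before a 20 min TNFalpha stimulation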;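 as to inhibition: signal is the nuclear over cytoplasmic p65 intensity ratio per well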); conditions: HUVEC TNFa-induced p65 nuclear translocation; cell count: measured here: nuclei count (cytotoxicity indicator), at 2.08 µM; inhibition: at 2 µM, stronger effect = higher value, 0% TNFa-plus-vehicle, 100% no-TNFa wells
# [2] = reduction of polyQ htt aggregates in cells – imaging, exon1htt(103Q)mCFP cells, high-content imaging, primary screen (AID 483;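 active = visual image review flags a hit and inhibition of aggregation exceeds 20%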;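 also: compound exposure lasted 3 days before fixation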;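 as to nuclei count: percent of the per-plate median nuclei count of sample wells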); conditions: exon1htt(103Q)mCFP cell line, aggregate imaging, at 2 µM; inhibition of aggregation: stronger effect = higher value; nuclei count: measured here: cell count, toxicity
# [3] = endothelial E-selectin expression blockers – imaging, HUVEC, immunofluorescence, MLSMR starter and 10KST1 sets, primary screen (AID 487;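 active = visually confirmed hit in the image check and inhibition above 20%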;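 as to inhibition: signal is fraction of cell area covered by stained E-selectin grains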;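 as to nuclei count: 100% = median nuclei count of all wells on the same plate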); conditions: HUVEC TNFalpha-induced E-selectin immunofluorescence imaging, at 2 µM; inhibition: stronger effect = higher value; nuclei count: measured here: cell number, toxicity
# [4] = Primary imaging screen for DUSP6 inhibitors that restore phospho-Erk in transfected HeLa cells, chemical complementation (AID 609;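 active = compounds giving at least 50% inhibition in the cell-based MKP-3 phosphatase rescue imaging test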;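 as to inhibition: phospho-Erk level distribution per well compared with pooled transfected vehicle control wells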); conditions: HeLa MKP-3 transfected, phospho-Erk imaging KS statistic, at 10 µM, cells stimulated with TPA for 15 min
# [5] = target: Dual specificity protein phosphatase 6 (Homo sapiens) (UniProt Q16828); assay: as above; conditions: HeLa MKP-3 transfected, phospho-Erk imaging KS statistic; at 10 µM; stronger effect = higher value; cells stimulated with TPA for 15 min
# [6] = target: Voltage-gated potassium channel subunit beta-2 (Rattus norvegicus) (UniProt P62483); assay: inhibitors of rat Kvbeta2 reductase activity – biochemical, NADPH fluorescence, primary screen (AID 622;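 active = fluorescence slope higher than the sample average by over 3 SD, cut at about -0.22 in these data, passing the limit was not always enough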;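 also: slope of raw intensity against log time taken from 70 to 1610 s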); conditions: recombinant KvBeta, 4-cyanobenzaldehyde reduction, at 10 µM, stronger effect = higher value
# [7] = target: Voltage-gated potassium channel subunit beta-2 (Rattus norvegicus) (UniProt P62483); assay: enhancers of rat Kvbeta2 NADPH turnover – biochemical, NADPH fluorescence, primary screen (AID 623;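 active = NADPH fluorescence slope more negative than the mean of all samples by about 3 SD, 99.7% confidence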;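 also: fluorescence intensity change per second fitted from 20 to 320 s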); conditions: Recombinant KvBeta, NADPH fluorescence decrease slope, 10 min; at 10 µM; stronger effect = lower value
# [8] = target: Muscarinic acetylcholine receptor M4 (Homo sapiens) (UniProt P08173); assay: M4-linked GIRK flux change, two-sided – cell-based, HEK293 M4/GIRK, thallium flux, BTC-AM, M4 allosteric agonist project, primary screen (AID 625;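 active = fluorescence slope after compound addition differing from the mean of all tested samples at 99.7% confidence, mostly higher but some lower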;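 also: thallium influx through GIRK channels coupled to M4 in HEK293 cells with BTC-AM dye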); conditions: at 10 µM, actives lie on both sides
# [9] = inhibitors of larval lipid processing in zebrafish, primary screen, whole organism, PED6 fluorescence, gall bladder and intestine (AID 686;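 active = a full or partial loss of lipid-probe fluorescence in the fish gall bladder, intestine or both, judged by eye; inactive = no fluorescence loss, or compound toxic to the fish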;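 also: larvae 5 to 7 days old with five fish per well; signal comes from phospholipase A2 cleavage of quenched PED6 carried via bile; overnight exposure to compound and PED6 before scoring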); conditions: Zebrafish larvae PED6 lipid processing, fluorescence scoring; screened at 20 µM (by protocol)
# [10] = target: Solute carrier family 12 member 5 (Homo sapiens) (UniProt Q9H2X9); assay: retest of KCC2 transport modulators without sodium – cell-based, HEK293 KCC2, thallium flux, secondary assay, confirmation (AID 1713;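 active = thallium flux slope above the same plate's solvent-only control mean plus 3 SD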); conditions: FluoZin2 fluorescence, at 10 µM, stronger effect = higher value
# PubChem AID 1714 = conditions: HEK293-KCC2 + bumetanide/ouabain, thallium flux FluoZin2; at 10 µM; stronger effect = higher value
# [11] = target: Solute carrier family 12 member 5 (Homo sapiens) (UniProt Q9H2X9); assay: retest of KCC2 transport modulation, ouabain-free – cell-based, HEK293 KCC2, thallium flux, FluoZin2, secondary assay 2, confirmation (AID 1715;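 active = thallium flux slope more than 3 SD above or below the plate's solvent-only control mean, mostly below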;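 also: raw slope with 0.1% DMSO as baseline and bumetanide as block control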); conditions: HEK293-KCC2, thallium flux FluoZin2 fluorescence; at 10 µM; actives lie on both sides; F/F0 rise rate, 10–20 s post-thallium
# [12] = compound effects on native HEK Tl+ uptake – HEK cells, counterscreen 1, counter-screen for KCC2 modulator project, confirmation (AID 1716); conditions: HEK293 parental cells, thallium flux FluoZin2, ouabain; at 10 µM; baseline-ratio fluorescence slope, 10–20 s after thallium
# [13] = target: Solute carrier family 12 member 5 (Homo sapiens) (UniProt Q9H2X9); assay: modulation of KCC2 thallium flux in HEK cells – cell-based, ouabain, retest, confirmation (AID 1717;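 active = thallium flux slope beyond 3 SD from same-plate DMSO control mean in most replicates, usually higher, sometimes lower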;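 also: slope of initial-normalized fluorescence between seconds 10 and 20 after thallium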); conditions: HEK293-KCC2, thallium flux FluoZin2 fluorescence, at 10 µM, bidirectional: low = inhibitor, high = activator
# [14] = native HEK Tl+ uptake effects, second counter-screen – HEK cells, counterscreen 2, counter-screen for KCC2 modulator project, confirmation (AID 1718;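 active = thallium flux slope above the same plate's solvent-control mean plus 3 SD in both duplicate wells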;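 also: run without ouabain in cells lacking the KCC2 cotransporter; slope of fluorescence scaled to its starting value between 10 and 20 s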); conditions: HEK293 parental, thallium flux FluoZin-2 fluorescence slope; at 10 µM
# [15] = loss of swimming-algae plug formation – whole organism, Chlamydomonas reinhardtii, WT vs cilia-less mutant, absorbance, 96-well, primary screen (AID 463189;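 active = inhibition at or above 50% relative to wild type and mutant plate controls; inactive = inhibition below 50%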;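 also: 0% = wild type cc124 cells in DMSO and 100% = ciliumless bld1 mutant cells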); conditions: Chlamydomonas reinhardtii gravitaxis, OD600 absorbance, 2 days; at 10 µM; stronger effect = higher value
# [16] = blockers of RIG-like receptor reporter activation – cell-based, Sendai virus stimulus, luciferase, 10K MLSCN set, TLR/RLR signaling modifier project, primary screen (AID 602276;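 active = inhibition at or above 50% at 10 µM; inactive = inhibition below 50%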;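 also: firefly luciferase from ISG56 promoter only with Renilla not read in this screen; 0% = Sendai virus plus DMSO and 100% = medium plus DMSO without virus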); conditions: HEK293 RL24 IRF3 luciferase reporter, at 10 µM, stronger effect = higher value
# [17] = TLR3 IRF3 reporter activation blockers – cell-based, poly I:C stimulus, luciferase, 10K MLSCN set, primary screen (AID 602277;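 active = inhibition of the reporter signal at or above 50%; inactive = inhibition below 50%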); conditions: HEK293-TLR3 RL24 IRF3 luciferase reporter, at 10 µM, stronger effect = higher value
# [18] = measured here: cell density z-score
# [19] = measured here: nuclear c-Myc green intensity z-score
# [20] = measured here: nuclear pErk red intensity z-score, stronger effect = higher value
# Chain of Solute carrier family 12 member 5 (Homo sapiens) (Q9H2X9 whole entry, looked up): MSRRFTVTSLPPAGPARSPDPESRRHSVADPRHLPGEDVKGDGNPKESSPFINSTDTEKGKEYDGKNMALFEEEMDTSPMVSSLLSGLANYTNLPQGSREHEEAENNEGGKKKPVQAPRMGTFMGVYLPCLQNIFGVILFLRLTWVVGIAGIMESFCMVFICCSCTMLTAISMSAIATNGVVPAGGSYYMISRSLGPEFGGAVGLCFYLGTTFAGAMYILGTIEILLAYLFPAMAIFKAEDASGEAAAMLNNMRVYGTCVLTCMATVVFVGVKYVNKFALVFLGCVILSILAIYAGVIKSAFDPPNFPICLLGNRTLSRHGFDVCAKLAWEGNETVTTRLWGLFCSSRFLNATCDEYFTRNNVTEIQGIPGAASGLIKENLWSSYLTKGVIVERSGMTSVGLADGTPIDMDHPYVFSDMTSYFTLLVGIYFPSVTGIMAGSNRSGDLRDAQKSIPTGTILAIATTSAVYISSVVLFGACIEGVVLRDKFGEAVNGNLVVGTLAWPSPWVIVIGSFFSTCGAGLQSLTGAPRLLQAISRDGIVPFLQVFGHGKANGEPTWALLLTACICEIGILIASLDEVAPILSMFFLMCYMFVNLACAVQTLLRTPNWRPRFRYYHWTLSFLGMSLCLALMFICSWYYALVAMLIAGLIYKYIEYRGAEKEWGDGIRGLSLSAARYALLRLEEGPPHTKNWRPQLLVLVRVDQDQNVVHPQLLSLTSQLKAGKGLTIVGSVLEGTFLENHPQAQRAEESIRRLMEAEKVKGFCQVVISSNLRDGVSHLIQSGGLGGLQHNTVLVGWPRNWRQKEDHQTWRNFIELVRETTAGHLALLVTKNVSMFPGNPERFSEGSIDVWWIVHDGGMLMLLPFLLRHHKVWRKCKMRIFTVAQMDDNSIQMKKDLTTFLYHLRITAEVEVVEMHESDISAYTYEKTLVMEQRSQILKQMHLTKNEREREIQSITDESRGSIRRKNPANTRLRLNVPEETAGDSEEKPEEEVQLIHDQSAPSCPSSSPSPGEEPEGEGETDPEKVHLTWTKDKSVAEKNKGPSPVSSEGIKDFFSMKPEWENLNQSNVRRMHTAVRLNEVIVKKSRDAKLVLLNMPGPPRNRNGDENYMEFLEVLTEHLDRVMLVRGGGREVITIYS
# Chain of Voltage-gated potassium channel subunit beta-2 (Rattus norvegicus) (P62483 whole entry, looked up): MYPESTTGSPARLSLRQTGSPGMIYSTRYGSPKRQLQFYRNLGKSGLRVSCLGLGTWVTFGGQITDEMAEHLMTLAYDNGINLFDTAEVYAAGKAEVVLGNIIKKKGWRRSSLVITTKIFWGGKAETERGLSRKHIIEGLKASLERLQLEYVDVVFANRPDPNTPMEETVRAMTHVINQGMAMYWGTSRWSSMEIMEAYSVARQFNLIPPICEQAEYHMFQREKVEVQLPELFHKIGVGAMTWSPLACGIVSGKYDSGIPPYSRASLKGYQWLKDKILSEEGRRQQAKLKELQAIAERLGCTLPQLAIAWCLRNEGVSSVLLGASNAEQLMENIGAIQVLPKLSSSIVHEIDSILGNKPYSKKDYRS
# Chain of Dual specificity protein phosphatase 6 (Homo sapiens) (Q16828 whole entry, looked up): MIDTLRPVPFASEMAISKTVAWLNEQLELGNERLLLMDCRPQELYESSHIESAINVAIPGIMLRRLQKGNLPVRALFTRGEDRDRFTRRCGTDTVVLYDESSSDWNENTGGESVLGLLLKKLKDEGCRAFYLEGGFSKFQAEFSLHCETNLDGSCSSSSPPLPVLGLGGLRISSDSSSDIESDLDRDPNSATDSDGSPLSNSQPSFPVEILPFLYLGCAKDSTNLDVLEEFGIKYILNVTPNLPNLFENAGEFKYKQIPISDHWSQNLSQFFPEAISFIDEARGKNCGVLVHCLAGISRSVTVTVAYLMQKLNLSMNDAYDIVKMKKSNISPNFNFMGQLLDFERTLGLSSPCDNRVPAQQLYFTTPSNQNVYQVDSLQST
# Chain of Muscarinic acetylcholine receptor M4 (Homo sapiens) (P08173 whole entry, looked up): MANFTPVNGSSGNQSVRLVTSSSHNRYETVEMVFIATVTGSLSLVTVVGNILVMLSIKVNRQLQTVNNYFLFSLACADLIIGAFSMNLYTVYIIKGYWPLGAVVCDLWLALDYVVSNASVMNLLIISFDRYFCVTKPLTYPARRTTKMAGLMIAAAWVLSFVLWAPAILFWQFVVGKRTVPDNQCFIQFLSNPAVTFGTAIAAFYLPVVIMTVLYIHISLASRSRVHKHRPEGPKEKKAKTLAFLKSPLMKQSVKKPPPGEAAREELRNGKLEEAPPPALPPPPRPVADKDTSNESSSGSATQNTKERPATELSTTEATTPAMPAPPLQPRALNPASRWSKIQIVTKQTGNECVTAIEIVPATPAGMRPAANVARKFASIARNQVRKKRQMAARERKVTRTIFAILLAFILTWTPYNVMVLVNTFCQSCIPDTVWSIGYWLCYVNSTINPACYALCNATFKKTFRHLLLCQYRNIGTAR
smiles,measurement,setting,value
CCNCc1cc2cc(C)ccc2[nH]c1=O,cell count,[1],596
same,inhibition,[1],-5.2% (inactive)
same,inhibition of aggregation,[2],1.8% (inactive)
same,nuclei count,[2],118%
same,inhibition,[3],-107% (inactive)
same,nuclei count,[3],132%
same,z-score,[4]; [18],0.581
same,z-score,[4]; [19],-1.49
same,z-score,[4]; [20],-1.38
same,inhibition,[5],2.71% (inactive)
same,fluorescence slope,[6],-0.515 (inactive)
same,NADPH fluorescence slope,[7],-4.8e-05 (inactive)
same,fluorescence slope,[8],0.00569 (inactive)
same,outcome,[9],inactive
same,normalised thallium flux (F/F0 slope),[10],0.00875 (inactive)
same,normalized thallium flux,PubChem AID 1714,0.00485 (inactive)
same,normalized thallium flux,[11],0.034 (inactive)
same,thallium flux rate (normalised fluorescence),[12],0.00817 (inactive)
same,"raw Tl+ flux slope (below DMSO = inhibition, above = activation)",[13],0.0185 (inactive)
same,thallium flux slope,[14],0.0111 (inactive)
same,inhibition,[15],9.6% (inactive)
same,inhibition,[16],3.24% (inactive)
same,inhibition,[17],16.9% (inactive)
C(=N\n1cnnc1)/c1cccnc1,cell count,[1],581
same,inhibition,[1],0.9% (inactive)
same,inhibition of aggregation,[2],18.4% (inactive)
same,nuclei count,[2],76.7%
same,inhibition,[3],-64.9% (inactive)
same,nuclei count,[3],115%
same,z-score,[4]; [18],0.785
same,z-score,[4]; [19],-0.718
same,z-score,[4]; [20],0.742
same,inhibition,[5],1.42% (inactive)
same,fluorescence slope,[6],-0.457 (inactive)
same,NADPH fluorescence slope,[7],-0.000114 (inactive)
same,fluorescence slope,[8],0.00428 (inactive)
same,outcome,[9],inactive
same,normalised thallium flux (F/F0 slope),[10],0.0086 (inactive)
same,normalized thallium flux,PubChem AID 1714,0.00647 (inactive)
same,normalized thallium flux,[11],0.0321 (inactive)
same,thallium flux rate (normalised fluorescence),[12],0.0072 (inactive)
same,"raw Tl+ flux slope (below DMSO = inhibition, above = activation)",[13],0.021 (inactive)
same,thallium flux slope,[14],0.0101 (inactive)
same,inhibition,[15],0.59% (inactive)
same,inhibition,[16],-11.4% (inactive)
same,inhibition,[17],-7.31% (inactive)
CCCOC(=O)CC1C(=O)NCCN1Cc1ccc(F)cc1 (stereo unspecified),normalised thallium flux (F/F0 slope),[10],0.00813 (inactive)
same,normalized thallium flux,PubChem AID 1714,0.00582 (inactive)
same,normalized thallium flux,[11],0.0278 (inactive)
same,thallium flux rate (normalised fluorescence),[12],0.0066 (inactive)
same,"raw Tl+ flux slope (below DMSO = inhibition, above = activation)",[13],0.019 (inactive)
same,thallium flux slope,[14],0.00872 (inactive)
COc1cccc(-c2nnc(NC(=O)c3ccc(S(=O)(=O)N(CC(C)C)CC(C)C)cc3)o2)c1,normalised thallium flux (F/F0 slope),[10],0.0109 (inactive)
same,normalized thallium flux,PubChem AID 1714,0.0246 (active)
same,normalized thallium flux,[11],0.0331 (inactive)
same,thallium flux rate (normalised fluorescence),[12],0.0752 (active)
same,"raw Tl+ flux slope (below DMSO = inhibition, above = activation)",[13],0.0359 (active)
same,thallium flux slope,[14],0.0148 (active)
CCn1c(=S)[nH]c2sc3c(c2c1=O)CCCCC3,normalised thallium flux (F/F0 slope),[10],0.0279 (active)
same,normalized thallium flux,PubChem AID 1714,0.092 (active)
same,normalized thallium flux,[11],0.0959 (active)
same,thallium flux rate (normalised fluorescence),[12],0.0964 (active)
same,"raw Tl+ flux slope (below DMSO = inhibition, above = activation)",[13],0.0856 (active)
same,thallium flux slope,[14],0.1 (active)
COC(=O)c1sccc1NC(=O)CCC1CCCC1,normalised thallium flux (F/F0 slope),[10],0.00664 (inactive)
same,normalized thallium flux,PubChem AID 1714,0.00434 (inactive)
same,normalized thallium flux,[11],0.032 (inactive)
same,thallium flux rate (normalised fluorescence),[12],0.00709 (inactive)
same,"raw Tl+ flux slope (below DMSO = inhibition, above = activation)",[13],0.0186 (inactive)
same,thallium flux slope,[14],0.00941 (inactive)
COc1ccc(-c2nc(CS(=O)CC(=O)N3CCc4ccccc4C3)c(C)o2)cc1 (stereo unspecified),normalised thallium flux (F/F0 slope),[10],0.00722 (inactive)
same,normalized thallium flux,PubChem AID 1714,0.00429 (inactive)
same,normalized thallium flux,[11],0.0225 (active)
same,thallium flux rate (normalised fluorescence),[12],0.00707 (inactive)
same,"raw Tl+ flux slope (below DMSO = inhibition, above = activation)",[13],0.0124 (active)
same,thallium flux slope,[14],0.00907 (inactive)
CC(C)n1cnc2c(Nc3cccc(Cl)c3)nc(N(CCO)CCCO)nc21,normalised thallium flux (F/F0 slope),[10],0.00575 (inactive)
same,normalized thallium flux,PubChem AID 1714,0.00472 (inactive)
same,normalized thallium flux,[11],0.0232 (active)
same,thallium flux rate (normalised fluorescence),[12],0.0075 (inactive)
same,thallium flux slope,[14],0.0113 (inactive)
CC/S(CC1CC1(Cl)Cl)=N\S(=O)(=O)c1ccc(C)cc1 (stereo unspecified),normalised thallium flux (F/F0 slope),[10],0.0104 (inactive)
same,normalized thallium flux,PubChem AID 1714,0.00604 (inactive)
same,normalized thallium flux,[11],0.0348 (inactive)
same,thallium flux rate (normalised fluorescence),[12],0.00744 (inactive)
same,"raw Tl+ flux slope (below DMSO = inhibition, above = activation)",[13],0.0213 (inactive)
same,thallium flux slope,[14],0.0107 (inactive)
O=C(NNC(=S)NC(=O)c1cn(-c2ccccc2)nc1-c1ccccc1)c1ccncc1,normalised thallium flux (F/F0 slope),[10],0.00764 (inactive)
same,normalized thallium flux,PubChem AID 1714,0.0138 (active)
same,normalized thallium flux,[11],0.0344 (inactive)
same,thallium flux rate (normalised fluorescence),[12],0.0141 (active)
same,thallium flux slope,[14],0.0155 (active)
CCOc1ccc(NC(=O)CN(C)CC(=O)Nc2cccc(Cl)c2C)cc1OCC,normalised thallium flux (F/F0 slope),[10],0.00801 (inactive)
same,normalized thallium flux,PubChem AID 1714,0.00595 (inactive)
same,normalized thallium flux,[11],0.0338 (inactive)
same,thallium flux rate (normalised fluorescence),[12],0.00749 (inactive)
same,"raw Tl+ flux slope (below DMSO = inhibition, above = activation)",[13],0.0213 (inactive)
same,thallium flux slope,[14],0.0107 (inactive)
S=C(NN=C1CCN(Cc2ccccc2)CC1)NC1CCCCC1,normalised thallium flux (F/F0 slope),[10],0.0184 (inactive)
same,normalized thallium flux,PubChem AID 1714,0.00465 (inactive)
same,normalized thallium flux,[11],0.0249 (active)
same,thallium flux rate (normalised fluorescence),[12],0.00811 (inactive)
same,"raw Tl+ flux slope (below DMSO = inhibition, above = activation)",[13],0.0155 (active)
same,thallium flux slope,[14],0.0111 (inactive)
COc1ccc([N+](=O)[O-])cc1NC(=O)COC(=O)/C=C/c1ccco1,normalised thallium flux (F/F0 slope),[10],0.00867 (inactive)
same,normalized thallium flux,PubChem AID 1714,0.00651 (inactive)
same,normalized thallium flux,[11],0.0316 (inactive)
same,thallium flux rate (normalised fluorescence),[12],0.0079 (inactive)
same,"raw Tl+ flux slope (below DMSO = inhibition, above = activation)",[13],0.0204 (inactive)
same,thallium flux slope,[14],0.011 (inactive)
O=C(N/N=C/c1ccc(Br)o1)c1cncc(Br)c1,normalised thallium flux (F/F0 slope),[10],0.0115 (active)
same,normalized thallium flux,PubChem AID 1714,0.0326 (active)
same,normalized thallium flux,[11],0.0307 (inactive)
same,thallium flux rate (normalised fluorescence),[12],0.0124 (active)
same,thallium flux slope,[14],0.0107 (active)
CC(=O)NC(=S)NNC(=O)c1ccc(Br)cc1,normalised thallium flux (F/F0 slope),[10],0.00779 (inactive)
same,normalized thallium flux,PubChem AID 1714,0.0133 (active)
same,normalized thallium flux,[11],0.0358 (inactive)
same,thallium flux rate (normalised fluorescence),[12],0.0158 (active)
same,thallium flux slope,[14],0.0176 (active)
O=C(CSC1=NCCS1)Nc1nc(-c2ccccc2)cs1,normalised thallium flux (F/F0 slope),[10],0.0102 (inactive)
same,normalized thallium flux,PubChem AID 1714,0.00549 (inactive)
same,normalized thallium flux,[11],0.0253 (active)
same,thallium flux rate (normalised fluorescence),[12],0.00757 (inactive)
same,"raw Tl+ flux slope (below DMSO = inhibition, above = activation)",[13],0.0163 (active)
same,thallium flux slope,[14],0.0115 (inactive)
